High-throughput results: PubChem, Sanford-Burnham Center for Chemical Genomics
CYP2C19 activ – activators of human cytochrome P450 2C19; recombinant CYP2C19, luciferin-H EGE luminescence; hits give high values; 0 = fully inhibited enzyme, 1 = untreated enzyme; P33261; activation factor at 5 µM; 96,000 tested, under 10 active; AID 1025;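 active means activation factor of at least 2 at 5 µM in the primary screen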;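 further: 0 = wells with 2.5 mM tranylcypromine and 1 = vehicle-only wells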
Target sequence (P33261 whole entry, looked up): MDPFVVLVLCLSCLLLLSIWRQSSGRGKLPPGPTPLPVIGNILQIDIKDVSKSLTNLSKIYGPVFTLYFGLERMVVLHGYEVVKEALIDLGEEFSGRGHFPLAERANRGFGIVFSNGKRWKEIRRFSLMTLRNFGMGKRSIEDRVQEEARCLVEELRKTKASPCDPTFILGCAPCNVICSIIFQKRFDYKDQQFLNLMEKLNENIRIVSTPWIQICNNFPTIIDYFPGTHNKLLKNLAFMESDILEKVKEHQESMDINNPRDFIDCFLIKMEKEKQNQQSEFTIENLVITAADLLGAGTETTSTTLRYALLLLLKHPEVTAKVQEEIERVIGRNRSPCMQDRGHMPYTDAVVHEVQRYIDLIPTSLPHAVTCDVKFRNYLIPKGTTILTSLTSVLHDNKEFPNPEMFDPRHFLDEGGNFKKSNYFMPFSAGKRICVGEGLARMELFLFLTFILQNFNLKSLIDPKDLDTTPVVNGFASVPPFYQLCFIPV
PLAP act – human PLAP activation; P05187; purified PLAP enzyme, luminescent substrate read-out; hits give high values; activation fold at 20 µM; actives 1.2% (n = 96,000); in the data active means activation fold above about 2
CYP2C9 inh – human CYP2C9 inhibition; actives 20% (n = 96,000); CYP2C9 Supersomes, luciferin-H conversion, luminescence; inhibition, % at 5 µM; P11712;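 active means blocking of liver enzyme CYP2C9 beyond about 50% at 5 µM, limit read from the data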
CYP2C19 inhib – inhibitors of human CYP2C19; P33261; CYP2C19 Supersomes, luciferin-H EGE luminescence, 30 min; inhibition, % at 5 µM; actives 21% (n = 96,000); AID 778;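 active means CYP2C19 inhibition above a set limit at 5 µM in the primary screen, cut at about 50% in these data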;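 further: plate controls were negative control wells for no effect and 2.5 mM tranylcypromine positive control for full effect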
CYP2C9 activ – activators of human CYP2C9; P11712; recombinant CYP2C9, luciferin-H conversion, luminescence; hits give high values; factor 1 = untreated enzyme, 0 = blocked; activation factor at 5 µM; actives 1.4% (n = 96,000);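 active means activation factor of 2 or more for CYP2C9 at a 5 µM dose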;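 further: 0 = sulfaphenazole-blocked wells and 1 = vehicle-only wells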
* marks the source's active call; other numbers are inactive results; . = no result shown; ! = not active in a repeat. Rows were chosen to be rich in hits. Some 31% of all compounds tested hit in one or more screens of this group.

SMILES | CYP2C19 activ | PLAP act | CYP2C9 inh | CYP2C19 inhib | CYP2C9 activ
O=C(CNc1ccc(Br)cc1)c1ccccc1 | 0.2 | 1 | 30.1 | 76.6* | 0.7
O=S(=O)(Nc1cccc2cn[nH]c12)c1ccc(F)cc1 | 0.2 | 1.1 | 28.2 | 82.1* | 0.7
COc1ccc(S(=O)(=O)N2CCN(C)CC2)cc1C | 0.9 | 0.9 | -46.3 | 13.9 | 1.5
CCOC(=O)c1c(C)c(-c2ccccc2)n(CC(=O)N2CCCC2)c1C | 0.1 | 1.5 | 43.4 | 87.7* | 0.6
CCC1CCCCN1C(=O)COc1cc(=O)n(C)c2ccccc12 (centres undefined) | 0.4 | 0.9 | 7.5 | 59.2* | 0.9
O=C(Nc1ccc2c(c1)OCO2)c1ccncc1 | 0.5 | 0.9 | 18.6 | 53.1* | 0.8
CC[n+]1c(/C=C/C=C/N(C(C)=O)c2ccccc2)sc2ccccc21 | . | 0.5 | . | . | .
O=C1CCCC2=C1C(c1ccc(OS(=O)(=O)c3ccc(Cl)cc3)cc1)C1=C(CCCC1=O)O2 | 1.1 | 1.1 | -17.4 | -10.5 | 1.2
Cc1ccc(-c2csc3n[nH]c(=S)n23)cc1 | 0.9 | 0.8 | 16.7 | 6.8 | 0.8
COC(=O)c1ccccc1NC(=O)CSc1nc(-c2ccco2)cc(C(F)(F)F)n1 | 1 | 0.8 | 4.7 | 1.5 | 1
CCC(C)n1cnc2c(=O)oc3ccccc3c21 (centres undefined) | 0.7 | 0.9 | 16.0 | 31.7 | 0.8
Cc1cc(Nc2ccccc2F)n2ncnc2n1 | 1 | 1.4 | 3.8 | -3.1 | 1
COC(=O)C1CCN(C(=O)c2ccc(SC)cc2OC)CC1 | 0 | 1.1 | 12.3 | 99.0* | 0.9
CCOC(=O)CC(NC(=O)c1ccc(C)cc1)c1ccc(C)cc1 (centres undefined) | 0.8 | 1.1 | 16.3 | 20.3 | 0.8
CCO/C(C)=N/n1c2nc3ccccc3nc2c2c(=O)n(CC(C)C)c(C)nc21 | 1 | 1.3 | 1.6 | 4.4 | 1
CCCC1=C(C(=O)OCC)C(/C=C/c2ccccc2)n2ncnc2N1 (centres undefined) | 0.1 | 0.8 | 51.6* | 91.0* | 0.5
CCOc1ccc(OCCOCCN2CCc3ccccc3C2)cc1 | 0.8 | 1.2 | 3.5 | 17.0 | 1
COc1ccc(CC(NC(C)=O)C(=O)NC2CCN(c3nnnn3-c3ccccc3)CC2)cc1 (centres undefined) | 1.2 | 1.6 | -17.8 | -16.9 | 1.2
COc1ccc(C(=O)Nc2oc(-c3ccccc3)c(-c3ccccc3)c2C#N)cc1 | 0.5 | 1.4 | 76.8* | 46.9 | 0.2
CCOC(=O)C1=C(c2cccc(Oc3ccccc3)c2)NC(=S)NC1C (centres undefined) | 0 | 0.8 | 98.9* | 100.0* | 0
O=C(NCc1ccc(N2CCCC2=O)cc1)Nc1cccc(Cl)c1 | 0.4 | 0.9 | 72.5* | 59.2* | 0.3
CC1CCCCC1NC(=O)CSc1nnnn1-c1ccccc1 (centres undefined) | 0.1 | 1.1 | 6.0 | 89.4* | 0.9
Clc1ccc(Cl)c2sc(N3CCCC3)nc12 | 0.9 | 1 | -6.1 | 10.7 | 1.1
COc1ccc(C(=O)N2CCN(c3ccc(C)c(C)c3)CC2)cc1OC | 0.7 | 1.6 | -17.4 | 33.5 | 1.2
COc1ccc(CC(=O)NC2CCN(CC(=O)Nc3ccc4c(c3)OCCO4)CC2)cc1OC | 0.9 | 1 | -1.4 | 5.1 | 1
SMILES | CYP2C19 activ | PLAP act | CYP2C9 inh | CYP2C19 inhib | CYP2C9 activ
Cc1nn(C)cc1/C=C/C(=O)c1ccccc1 | 0.7 | 0.8 | 14.8 | 34.8 | 0.9
O=C(O)CS(=O)(=O)CC(=O)O | 1 | 0.9 | 13.6 | -2.7 | 0.9
Cc1cc(Cl)ccc1OCC(=O)OC(C)C(=O)N(C)C (centres undefined) | 0.3 | 1.3 | 24.1 | 69.3* | 0.8
Cc1cc(C)n(CC(=O)NCc2cc(-c3nn(C)c(=O)c4ccccc34)ccc2C)n1 | 0.7 | 1.2 | 54.7* | 34.6 | 0.5
COCCNc1oc(-c2ccccc2Cl)nc1C#N | 0.1 | 1.1 | 69.0* | 87.5* | 0.3
CCn1c(-c2ccc(Cl)cc2)n[nH]c1=S | 0.7 | 0.8 | 6.5 | 25.8 | 0.9
COc1ccc(CNC(=O)COc2ccc(S(=O)(=O)NC(C)C)cc2)cc1 | 0.3 | 0.9 | 86.3* | 67.9* | 0.1
CCCn1nnnc1NCc1ccccc1OCc1ccc(F)cc1 | 0.1 | 0.6 | 89.0* | 87.6* | 0.1
Fc1ccc(COc2ccc(Br)cc2CNCc2ccncc2)cc1 | 0 | 1.3 | 89.4* | 99.4* | 0.1
O=C(c1oc2ccccc2c1N1CCCCC1)N1CCCCC1 | 0.8 | 0.6 | 10.6 | 20.8 | 0.9
CCc1ccccc1N1CCN(S(=O)(=O)c2cc(OC)ccc2OC)CC1 | 0 | 1.3 | 98.7* | 100.0* | 0
CCOC(=O)C1CCCN(CCC(=O)Nc2cccc(F)c2)C1 (centres undefined) | 0.7 | 1 | 28.1 | 25.1 | 0.7
O=S(=O)(NCc1ccccn1)c1cccc2nsnc12 | 1 | 1.3 | -28.3 | 1.5 | 1.3
CCCCNCC(=O)Nc1ccc(NC(=O)CNCCCC)cc1 | 1 | 1.3 | 12.9 | 1.3 | 0.9
CCOc1c(C)cc(-c2ncccc2O)cc1C | 0.3 | 0.9 | 21.6 | 68.9*! | 0.8
Cc1onc(-c2ccccc2Cl)c1-c1nc(-c2ccccn2)no1 | 0.7 | 1 | 97.2* | 32.0 | 0
CCOC(=O)c1c(NC(=O)c2c(-c3ccccc3)noc2C)sc(C)c1-c1ccccc1 | 0.9 | 0.9 | 40.9 | 8.9 | 0.6
CCOC(=O)C(C(=O)Nc1nccs1)C1CCCCC1 (centres undefined) | 0.3 | 0.9 | 76.9* | 68.6* | 0.2
COc1ccc2occ(C(=O)c3coc4ccc(O)c(CN(C)C)c34)c2c1 | 0.9 | 1.3 | 22.7 | 14.5 | 0.8
O=C(NNC(=O)c1sccc1-n1cccc1)c1cccc(Cl)c1 | 0.9 | 1.5 | 10.7 | 13.7 | 0.9
Cc1n[nH]c(C)c1Sc1ccccc1N=Cc1cc([N+](=O)[O-])ccc1O | 0.8 | 1.4 | 74.0* | 24.8 | 0.3
Cc1onc(-c2ccccc2)c1C(=O)N1CCCN(C(=O)c2c(-c3ccccc3)noc2C)CC1 | 0.9 | 1.6 | 11.5 | 7.0 | 0.9
O=C(CC(Nc1ccccc1)C(=O)O)c1ccccc1 (centres undefined) | 0.9 | 1.2 | 7.7 | 6.8 | 0.9
CC(=O)Oc1ccc(C(=O)Nc2ccc3c(c2)C(=O)N(CCC(=O)O)C3=O)cc1 | 1 | 1.1 | 8.7 | -1.7 | 0.9
O=S(=O)(NCc1cccnc1)c1cccs1 | 0.7 | 0.9 | 7.6 | 28.9 | 0.9
CC1=CCC2(CO)COC(c3ccccc3O)C1C2 (centres undefined) | 0.6 | 1 | 11.7 | 35.1 | 0.9
CCC1Oc2ccccc2N(CC(=O)NCCC2=CCCCC2)C1=O (centres undefined) | 0.1 | 1 | 41.2 | 89.3* | 0.6
CCOc1nc(NCCc2ccc(OC)c(OC)c2)nc(N2CCN(c3ccc(OC)cc3)CC2)n1 | 0.5 | 0.8 | 30.8 | 46.0 | 0.7
Cc1ccc(-c2nnn(CC(=O)NCC3COCCO3)n2)o1 (centres undefined) | 0.9 | 0.9 | 10.8 | 13.7 | 0.9
Cc1nc(NCCc2ccccc2F)c(C#N)c(C)c1[N+](=O)[O-] | 0.7 | 0.9 | 67.8* | 26.2 | 0.3
